Measurements as given in PubChem BioAssay AID2216 (Broad Institute, 2009).
Screen size: about 300,000 compounds; about 3,300 (1.1%) were called active. Another 6% or so got no clear call; they are omitted.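 Rule for the calls: active = more than half of the replicate wells show a fall in the fluorescence ratio signal beyond about 16% (limit read from the data, passing the limit was not always enough); inconclusive = exactly half of the replicate wells pass the set limit; inactive = fewer than half of replicates pass the limit.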 The full list was thinned out, with actives kept by preference.

Test system: Ran GTPase (GTP-bound) - importin-beta complex
Test: disruptors of Ran-importin-beta complex formation – biochemical, FRET, CFP-Ran, YFP-importin-beta, homogeneous, primary screen (AID 2216);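 note: 0% = DMSO wells and 100% = Ran loaded with GDP instead of GTP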
Settings: cell-free CFP-Ran/YFP-importin-beta FRET ratio; active compounds read high; concentration not given here

inhibition, inactive:
COc1ccc(CCNc2cc(N3CCN(C(=O)c4ccccc4OC)CC3)ccc2[N+](=O)[O-])cc1OC 3.89%, O=C(COc1ccccc1)Nc1cc2c3c(c1)CC(=O)N3CCC2 0.812%, COC(=O)[C@]1(C)N[C@H](c2ccc(-c3ccc(Cl)c(Cl)c3)cc2)[C@@H]2C(=O)N(C)C(=O)[C@@H]21 1.99%, O=C(Cc1ccc(S(=O)(=O)N2CCOCC2)s1)NCCOc1ccccc1F 0.747%, O=C(NNC(=O)c1cccnc1)Nc1ccccc1 -0.622%, CCOC(=O)c1cccc(NC(=O)CN2C(=O)C3CC=CCC3C2=O)c1 (centres undefined) 3.31%, Cc1cc(C)c(S(=O)(=O)n2cc(C(C)C(N)C(=O)O)c3ccccc32)c(C)c1 (centres undefined) -3.39%, COc1ccc(C(CNC(=O)c2ccc(S(=O)(=O)Nc3ccccc3C)cc2)N2CCOCC2)cc1 (centres undefined) 0.862%, CCCCCCc1ccc(O)cc1O -0.89%, CCC(C)N(C(=O)COC(=O)c1nc(Cl)ccc1Cl)C1CCS(=O)(=O)C1 (centres undefined) 7.73%, COc1ccc(CCNC(=O)Cn2c(=O)n(CC3CCCO3)c(=O)c3ccccc32)cc1OC (centres undefined) -2.65%, Cc1cccn2c(=O)c3cc(C(=O)N4COCC4(C)C)n(C)c3nc12 -4.28%, CCC1CCCCN1CCNS(=O)(=O)c1ccc2c(c1)CCN2C(C)=O (centres undefined) -5.25%, Cc1ccnc(NC(=O)CNC(=O)c2ccccc2)c1 5.13%, CC1=C(C(=O)Nc2ccccc2)C(c2ccco2)C(C#N)=C(SCC(N)=O)N1 (centres undefined) -0.887%, Cc1ccc2nc(NC(=O)CSc3nc(=O)n(CCCN(C)C)c4c3CCC4)sc2c1 1.53%, O=C(Nc1cc(S(=O)(=O)N2CCOCC2)ccc1OCC(F)(F)F)c1ccc(N2CCCC2=O)cc1 5.96%, COc1ccccc1C(=O)NCCC(=O)NCC(c1ccco1)N1CCCCC1 (centres undefined) 2.56%, Cc1ccc(OCC(=O)Oc2ccccc2[N+](=O)[O-])cc1 0.472%, CCOC(=O)c1cc2cc3ccccc3cc2oc1=O 3.3%, COc1ccc(C(=O)OCC(=O)c2ccc(Cl)s2)c(OC)c1OC 0.711%, COc1ccccc1CNC(=O)CSc1nc(=O)n(Cc2ccncc2)c2c1CCC2 -4.86%, O=C(c1cn2ccccc2n1)N1CCc2c([nH]c3ccccc23)C1c1ccccn1 (centres undefined) 3.68%, COc1ccc(-c2cc(C(=O)Nc3ccccc3O)c3ccccc3n2)cc1 5.76%, O=C(CSC(=S)N1CCOCC1)c1ccccc1 0.663%, CCC(=O)OCCNc1nc(-c2ccccc2)nc2ccccc12 -0.305%, CCCCc1ccc(NC(=S)NCCCN2CCOCC2)cc1 1.19%, CC(C)(C)c1ccc(C(=O)NCCC(=O)NCc2ccco2)cc1 1.67%, Cc1cc(C)c(OCC(=O)N/N=C/c2ccco2)c(C)c1 -4.28%, N#C/C(=C/c1ccc(-c2ccccc2[N+](=O)[O-])o1)C(=O)NCCN1CCCCC1 0.797%, CCOc1ccc(S(=O)(=O)NCCSc2ccccc2)cc1 -0.375%, O=C(Cc1ccc(Br)cc1)NCCc1ccccc1 5.4%, c1ccc(C[C@H]2CNCCN2CCC23CC4CC(CC(C4)C2)C3)cc1 3.71%, COc1ccc(C(=O)NCC(c2ccco2)N2CCc3ccccc32)cc1OC (centres undefined) -0.364%, O=C(CNS(=O)(=O)c1ccccc1)N1CCN(C(=O)c2ccco2)CC1 1.51%, Fc1ccccc1COc1cccc2cccnc12 1.44%, COC(=O)Cc1ccc(OCC(=O)Nc2ccc(OC(F)(F)F)cc2)cc1 -0.217%, O=C(Oc1ccc(-c2nnco2)cc1)c1ccc(F)c(S(=O)(=O)N2CCOCC2)c1 1.51%, CCOC(=O)NC(=O)/C(C#N)=C\c1ccccc1 5.82%, NC1=NC(c2ccc([N+](=O)[O-])cc2)N(c2ccc(F)cc2)C(N)=N1 (centres undefined) 1.29%, CCOC(=O)c1c(C)oc2cc(Sc3ccccc3)c(O)c(O)c12 -4.55%, CCc1ccc(NC(=O)N2CCc3ccccc3C2)cc1 -4.66%, O=C(NNC(=O)c1cc(-c2ccccc2Cl)nc2ccccc12)c1csc(N2CCOCC2)n1 1.15%, CC1CN(c2cc(=O)n(Cc3ccc(F)cc3)c(=O)[nH]2)CC(C)O1 (centres undefined) 8.41%, COc1ccccc1C(=O)NC(CCSC)C(=O)N1CCN(C/C=C/c2ccccc2)CC1 (centres undefined) 0.266%, CCN(CC)CCN1C(=O)C(=O)/C(=C(/O)c2ccccc2)C1c1ccccc1F (centres undefined) -0.379%, CCN1CCN(C2CCCCC2NS(=O)(=O)c2ccc(Cl)cc2)CC1 (centres undefined) 1.58%

inhibition, active:
Cc1nc2ccccc2c2oc(C(=O)NCCCN3CCC(C)CC3)cc12 34.1%, COc1ccc(C(=O)Cc2cnn(-c3ccccc3)c2)c(O)c1 17.5%, Cc1cccn2c(=O)c3cc(C#N)c(=NC(=O)c4cccnc4)n(CC4CCCO4)c3nc12 (centres undefined) 154%, Cc1cccn2c(=O)c(/C=C(\C#N)S(=O)(=O)c3ccc(Cl)cc3)c(N3CCC(C(N)=O)CC3)nc12 16.6%, Cn1c2ccccc2c(=O)c2c(O)cccc21 19.5%, N#C/C(=C/c1ccc(N2CCCCC2)o1)C(=O)NCCc1c[nH]c2ccccc12 36.8%, COC(=O)COc1ccc2c(c1C)O/C(=C\c1ccco1)C2=O 47.4%, CCOC(=O)c1cc2c(=O)n3ccccc3nc2n(CC(C)C)c1=NC(=O)c1c(-c2c(F)cccc2Cl)noc1C 94.5%, COc1ccc2nc(N3CCCC(O)C3)c(C#N)cc2c1 (centres undefined) 57.2%, Cn1c2ccccc2n2c(=O)c(=O)n(CC(=O)c3ccc(F)cc3)nc12 23.2%, COC(=O)Cc1cc(=O)n(-c2nc3ccccc3s2)[nH]1 18.9%, CC(Sc1nnc2c(n1)C1CCC2(C)C1(C)C)C(=O)Nc1ccccc1 (centres undefined) 27%
